Source: PubChem (National Center for Advancing Translational Sciences (NCATS))
Hits are enriched below; roughly 6.1% of the tested compounds scored in any of these assays.
D1 PAM = human D1 dopamine receptor positive modulation; P21728; HEK293 TREx D1 cells, calcium flux, dopamine EC20 potentiation; potentiation, % at 10 µM; actives 0.036% (n = 360,000); in the data active means potentiation above about 30%
Target sequence (P21728 whole entry, looked up): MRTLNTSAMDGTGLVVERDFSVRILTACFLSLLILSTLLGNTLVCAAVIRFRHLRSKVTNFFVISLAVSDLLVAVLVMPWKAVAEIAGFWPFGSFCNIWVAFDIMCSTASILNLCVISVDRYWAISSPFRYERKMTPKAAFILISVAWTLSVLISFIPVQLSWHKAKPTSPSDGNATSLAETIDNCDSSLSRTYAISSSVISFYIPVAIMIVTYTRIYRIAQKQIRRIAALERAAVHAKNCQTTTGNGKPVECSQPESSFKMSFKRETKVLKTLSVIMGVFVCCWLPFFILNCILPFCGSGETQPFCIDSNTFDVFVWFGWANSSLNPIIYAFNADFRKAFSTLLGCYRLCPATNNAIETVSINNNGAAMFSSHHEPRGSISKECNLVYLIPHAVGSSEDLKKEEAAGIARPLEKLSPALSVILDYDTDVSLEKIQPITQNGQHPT
DRD3 antagonist = antagonists of human D3 dopamine receptor. P35462. D3R cells, DiscoveRx beta-arrestin luminescence, antagonist mode; active compounds read low. max response, negative = inhibition, %. actives 2.5% (n = 360,000); in the data active means max response below about -50%; inconclusive means no clear call, values can overlap the other calls
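Cells expressing the human receptor were seeded at 1500 cells/well, incubated overnight at 37 degrees C in 5% CO2, then exposed to library compounds with dopamine controls for 90 minutes at 37 degrees C before luminescent detection.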
DRD3 agonist = D3 dopamine receptor (human) agonism; P35462; D3R DiscoveRx beta-arrestin cells, luminescence, 90 min; max activation, %; actives 0.58% (n = 410,000); AID 652048; in the data active means max activation above about 30%
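Agonist-mode cell screen: cells plated at 1500/well and incubated overnight at 37 °C, then exposed to library compounds for 90 min at 37 °C. Detection reagent was added for 30–60 min at room temperature, and luminescence was read.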
D1 ag = activates the human D1 dopamine receptor | HEK293 T-REx D1 cells, calcium flux, agonist mode | activation, % at 2 µM | actives 1% (n = 360,000) | AID 504660; in the data active means activation above about 30%
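Agonism was scored from calcium flux recorded over 180 s (1 read/s) after pintool compound addition, following a 10-cycle baseline. Cells were inducible force-coupled HEK293 TREx D1, plated overnight at 30 C and loaded with no-wash calcium dye.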
D1 antagonist = human D1 dopamine receptor antagonism. HEK293 TREx D1 cells, calcium flux, dopamine EC80; active compounds read low. activity change, negative = inhibition, % at 10 µM. actives 3.2% (n = 360,000). P21728; in the data active means activity change below about -30%
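Tetracycline-induced HEK293 Trex D1 cells, force-coupled to calcium, dye-loaded; compounds added and read 180 s, then EC80 dopamine added and calcium flux tracked kinetically another 180 s.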
Hits are given with their value; - = inactive; ? = inconclusive; . = no result shown.

SMILES	D1 PAM	DRD3 antagonist	DRD3 agonist	D1 ag	D1 antagonist
CNS(=O)(=O)c1cccc(C(=O)NCC(c2cccs2)N(C)C)c1 (centres undefined)	-	-72.0	-	-	-
CC(=O)c1ccc(S(=O)(=O)N(C)CC(=O)Nc2ccc(C)cc2)cc1	.	-	-	-	-
O=C(COc1ccccc1F)NC1CC(=O)N(c2ccc3c(c2)OCCO3)C1 (centres undefined)	-	.	-	-	.
COc1ccc(C(=O)O)cc1S(=O)(=O)Nc1cc(C(F)(F)F)ccc1N1CCCCC1	.	-	-	.	.
O=C(O)c1ccc(-n2cc(C(=O)c3ccccc3O)cn2)cc1	-	-	-	-	-
O=C(CN1C(=O)NC2(CCCCCC2)C1=O)c1ccc(Cl)cc1	-	-	-	-	-
CCCCCN1C(=O)/C(=C/c2c(N3CCc4ccccc4C3)nc3ccccn3c2=O)SC1=S	.	-	-	.	.
COc1cc(-c2oc3ccc(C)cc3c(=O)c2O)cc(OC)c1OC	-	.	-	-	-
COc1ccc(-c2c(-c3ccsc3)oc(=O)c3cc(OC)c(OC)cc23)cn1	.	-	-	.	.
CN(CC(=O)Nc1ccccc1Cl)C(=O)COC(=O)c1ccc(Cl)cc1[N+](=O)[O-]	-	-	-	-	-41.9
O=C(NCCc1ccccc1)c1ccc(CSc2nc3ccncc3n2Cc2cccc(F)c2)cc1	-	.	-	58.6	-35.1
O=C(NCCc1ccccc1)C1Cc2c(-c3ccccc3Oc3ccccc3)ccnc2O1 (centres undefined)	.	-	-	.	.
Cc1nn(C(C)(C)C)c(OC(=O)c2cccs2)c1Sc1ccccc1	-	-53.4	-	-	-
COc1ccc(O)c(C(=O)c2coc(=N)c(C(=O)Nc3ccc(SC(F)F)cc3)c2)c1	-	-	-	33.0	-
Cc1ccccc1N=C(NOCc1ccc(Cl)cc1Cl)c1nonc1N	-	-84.7	-	-	-47.9
COc1ccc(NC(=O)COc2ccccc2)cc1NC(=O)c1ccco1	-	-	-	-	-37
C[C@@H](CN1C2=NC[C@H](C)N2C[C@H]1Cc1ccc(O)cc1)NC(=O)CCC1CCCCC1	-	-66.3	-	-	-
COc1ccc(C(=O)/C=C/C(=O)N(CC(=O)NC2CCCCC2)Cc2ccccc2)c(O)c1	-	-115	-	-	-
O=[N+]([O-])c1c(NCCCO)cc(Sc2ccc(Cl)cc2)c2nonc12	-	-113	-	-	-40
Cc1ccc(C)c(OCC(=O)NNC(=O)CCN2CCN(c3ccccc3)CC2)c1	-	-71.4	-	-	-
CCOc1ccc(-n2ccnc2SCC(=O)Nc2cc(C)ccc2C)cc1	-	.	-	-	-45.6
Clc1ccc(CSC2=NCCCN2)cc1Cl	-	-57.5	-	-	-
Cc1ccc(C)c(S(=O)(=O)Nc2ccccc2C(=O)Nc2ccccc2N2CCOCC2)c1	-	-57	-	-	.
CCn1ncc(CN2CCCC(C(=O)Nc3cccc(-c4cc5ccccc5[nH]4)c3)C2)c1C (centres undefined)	-	-	-	91	-51
COc1ccc(CNS(=O)(=O)c2cccc(S(=O)(=O)N3CCOCC3)c2)cc1	-	-93.2	-	-	-
SMILES	D1 PAM	DRD3 antagonist	DRD3 agonist	D1 ag	D1 antagonist
Cc1ccc(NC(=O)c2c(C)oc3ncn(C)c(=O)c23)cc1F	-	.	-	-	-
COCCN(Cc1ccc(F)cc1)C(=O)c1cc2ccccc2oc1=O	-	-	-	-	-
Cc1ccc(C)c(C(C)NC(=S)NCc2ccc(F)cc2)c1 (centres undefined)	-	-	-	93.3	-
CCOc1cc(CN2CCCC(C(=O)c3cccc(C(F)(F)F)c3)C2)ccc1O (centres undefined)	-	-70	-	-	-
COc1cc2c(cc1O)C(Cc1ccc(O)cc1)[N+](C)([O-])CC2 (centres undefined)	-	-	-	-	-38.0
COc1ccc(CC(=O)OCC(=O)c2ccc(OC)cc2)cc1	-	-	-	-	-
COc1cc(N=Nc2ccc3ccccc3c2)ccc1O	-	-	-	-	-
CSc1ccc(CCNC(=O)Cn2ncc3c(=O)oc4ccccc4c32)cc1	-	.	-	-	-
CCN1CN(CCc2ccccc2)CNC1=S	-	-	-	-	-
COC(=O)[C@]12CCCCC=C1N(Cc1ccccc1)C(=O)[C@H](CC(=O)N1CCSCC1)C2	.	-	-	.	.
O=C(O)c1ccc(NC(=O)C2C3CCC(O3)C2C(=O)O)cc1 (centres undefined)	-	-	-	-	-
Cc1ccc(CN2C(=O)N(c3ccc(C)c(Cl)c3)S(=O)(=O)c3ccccc32)cc1	-	.	-	-	-
Cc1ccc(-c2cccc(C(=O)NCc3ccccc3)n2)c2ccccc12	-	-59	-	-	-
NC(=O)c1c(NC(=O)c2c(F)cccc2F)sc2c1CCN(Cc1ccccc1)C2	-	-	-	155	-
COc1ccc([C@H]2CC(=O)C=C(c3cccc(OC(F)(F)F)c3)C2)cc1	-	-	-	-	-30.1
COCc1nnc(NC(=O)c2ccc(S(=O)(=O)N(C)c3ccccc3)cc2)o1	-	-55.9	-	-	-
Cc1c(C(=O)N2CCc3ccccc32)cnn1C	-	-	-	-	-
COc1cccc(N2CCN(CC(=O)Nc3nnc(-c4ccccc4)s3)CC2)c1	-	-	-	-	-
O=C(COC(=O)c1ccc([N+](=O)[O-])cc1)Nc1ccc(Cl)cn1	-	-	-	-	-37.0
O=C(/C=C/c1ccc(F)cc1)NC(=S)NNC(=O)[C@H]1C[C@@H]1c1ccccc1	-	-	-	-	-
CC(C)(C)c1ccc(-c2nc(N)nc(N)n2)cc1	-	-	-	-	-
C=C(C)C1CC=C(CN2CCC(O)CC2)CC1 (centres undefined)	-	?	-	-	-
COn1c2c(c3c4no[n+]([O-])c4ccc31)CCCC2	-	-	-	-	-
O=C(O)CSCCc1ccccn1	-	-	-	-	-82
O=c1[nH]cnc2sc3c(c12)CN(Cc1ccccc1)CC3	-	-	60	-	-
SMILES	D1 PAM	DRD3 antagonist	DRD3 agonist	D1 ag	D1 antagonist
Cc1ccc(CNC(=O)COC(=O)c2ccc(S(=O)(=O)N3CCCC3)cc2)cc1	-	-	-	-	-30
Cc1ccc(NC(=O)CSC2=NN3CCCC(=O)N=C3S2)cc1Cl	.	-	-	-	-38.8
CCOC(=O)c1sc(N2C(=O)c3oc4ccc(F)cc4c(=O)c3C2c2cccc(OC)c2)nc1C (centres undefined)	-	.	-	-	-
CC(CNC(=O)CCC(=O)N1CCOc2ccc(Cl)cc21)c1ccccc1 (centres undefined)	-	-50.1	-	-	-
CC(C)Cc1nc2oc3c(NCc4cccnc4)ncnc3c2c2c1CCC2	-	-	-	-	-
Cc1ccc(OCc2cc(C(=O)NCc3ccc(OC(F)(F)F)cc3)no2)cn1	-	-	-	51.5	-
Nc1ncnc2c1ncn2[C@@H]1O[C@H](CNCc2c(OCc3ccccc3F)ccc3ccccc23)[C@@H](O)[C@H]1O	.	-	-	.	.
